Source: PubChem BioAssay (National Center for Advancing Translational Sciences (NCATS))
TDP1 cell CPT: growth inhibition of DT40 Tdp1-/-;hTDP1 cells with camptothecin (screen for TDP1 inhibitors); chicken DT40 Tdp1-/-;hTDP1 cells + 20 nM CPT, ATP luminescence, 48 h; Potency, µM (titrated, usually from 46.2 µM), without a hit: at the highest dose activity change, negative = growth inhibition, usual class: inhibitors; 420,000 compounds, 12% hits; AID 686979; also: potency is read from the fitted curve at half-maximal effect; nearly all actives have a fitted effect of over 55% in size
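Chicken DT40 Tdp1-/- cells stably complemented with human TDP1 were seeded at 400 cells/well in medium containing 20 nM camptothecin, exposed to pin-transferred compounds, and grown at 37 °C for at least 48 hr. Viability was read as ATP luminescence.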
HT1080-NT tox: kills 2HG-producing HT-1080-NT fibrosarcoma cells; HT-1080-NT fibrosarcoma viability, CellTiter-Glo ATP luminescence, 48 h; 360,000 compounds, 1.6% hits; Potency, µM (series often up to 46.1 µM), without a hit: at the top dose activity, negative = less viability, usual class: cytotoxic; AID 686970;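 also: NT is the 2HG producing partner of a matched IDH1 knockdown line; potency is read from the fitted curve at half-maximal effect; 0% = DMSO-treated cells and -100% = media-only wells without cells; nearly all actives have a fitted effect of over 55% in size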
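Luminescent CellTiter-Glo readout after 48 hours of compound exposure at 37 degrees C defined viability of HT-1080-NT cells. Activity was normalized to DMSO wells and cell-free media wells; concentration-response curves were fitted and assigned curve classes.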
DT40 TDP1 no CPT: qHTS for Inhibitors of human tyrosyl-DNA phosphodiesterase 1 (TDP1): qHTS in cells in absence of CPT; 420,000 compounds, 15% hits; Potency, µM (titrated, usually from 46.2 µM), without a hit: at the top dose activity change, negative = growth inhibition, actives largely listed as inhibitors; DT40 Tdp1-/- hTDP1 cells, no CPT, ATP luminescence, 48 h; also: potency is read from the fitted curve at half-maximal effect; nearly all actives have a fitted effect of over 55% in size
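Camptothecin absent (DMSO only). Human TDP1-complemented DT40 knockout cells, 400 cells/well, 37 °C for minimum 48 hr; ATP measured via CellTiter-Glo, 30 min dark incubation, luminescence.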
IL-1B inflam inh: inflammasome signaling inhibition, IL-1 beta readout; AID 743279; activity change, % at 57.5 µM; 360,000 compounds, 4.7% hits; THP-1 LPS/ATP IL-1B secretion, AlphaLISA, 16 h; active compounds read low; in the data active = activity change below about -50%; inconclusive = mostly about -30% to -49%
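Secreted IL-1B measured by AlphaLISA bead assay after 16 h compound exposure of THP-1 cells; compounds (final up to 57.5 uM) added 1 h before LPS (250 ng/mL) and ATP (1.25 mM) stimulation; lower signal means less secretion.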
HT1080 IDH1KD tx: toxicity to HT-1080 IDH1 knockdown cells (counter line) | 360,000 compounds, 2% hits | HT-1080 IDH1 knockdown viability, ATP luminescence, 48 h | AID 686971 | Potency, µM (highest dose often 46.1 µM), for the others: at the top dose activity, negative = toxicity, actives largely listed as cytotoxic;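 also: potency is read from the fitted curve at half-maximal effect; 0% = DMSO wells and -100% = cell-free medium wells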
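HT-1080-IDH1KD cells (IDH1 knocked down), 750/well in RPMI with 5% FBS, treated with compound 48 h at 37 degrees C. Viability by CellTiter-Glo luminescence, normalised to DMSO and no-cell wells; concentration-response curves classed.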
* marks the source's active call; other numbers are inactive results; i = inactive; ? = inconclusive; · = no result given; [ ] = another dose, or the depositor's remark. Shown are actives, neighbours in structure and some others; about 19% of the full set was active somewhere. Unless noted, calls follow the shape of the dose curve; as a rule, active = well fitted curve in the direction sought with a large enough effect; inconclusive = small, poorly fitted or top-dose-only effect, or another doubt; inactive = no such curve, though single readings can be large; an effect the other way counts as inactive or inconclusive. Unless noted, % is scaled to controls: 0 for no effect and ±100 for the full control effect.

SMILES	TDP1 cell CPT	HT1080-NT tox	DT40 TDP1 no CPT	IL-1B inflam inh	HT1080 IDH1KD tx
O=C(Oc1c(-c2ccccc2)c(=O)n2c3c(cccc13)CC2)c1ccc(Cl)cc1	-23%	22%	21µM*	15	13%
Cc1cc(NC(=O)c2cc(-c3cccnc3)nc3c(C)c(C)ccc23)no1	?	-22%	16µM*	-18	?
CC(=O)Nc1cc(-c2nn3c(C)nnc3s2)ccc1C	10%	8%	0%	13	12%
O=C(COc1ccc(Br)cc1CNC1CCCC1)Nc1ccccc1	?	?	18µM*	-63*	?
CS(=O)(=O)N1c2ccccc2[C@@]2(Br)C[C@H]3C(=O)N[C@@H](Cc4ccccc4)C(=O)N3[C@@H]12	?	3%	?	25	9%
Cc1ccc2cc(CN(Cc3ccco3)C(=O)C3CCCCC3)c(=O)[nH]c2c1C	?	8%	?	-7	19%
Cc1cccc(N2CCN(CCCNC(=O)Cn3ncc4c([nH]c5ccccc54)c3=O)CC2C)c1 (stereo not given)	?	·	18µM*	·	·
Cc1ccccc1-c1nc2cc(NC(=O)Cc3ccc(Cl)cc3)ccc2o1	?	·	21µM*	·	·
COc1ccc(-c2cc(-c3ccccc3)nc(NN)n2)cc1OC	3.7µM*	?	?	?	?
O=C(CN1CCN(C(=O)C2CCN(C(=O)/C=C/c3ccccc3)CC2)CC1)Nc1ccc(F)cc1	?	5%	?	-83*	-2%
COc1ccc(CNC(=O)C2(CC3CC(c4ccccc4)=NO3)CCNCC2)cc1 (stereo not given)	?	0%	-26%	-26	-7%
CC(NC(=O)c1cccnc1)c1nnc2n1CCN(Cc1ccc(-c3ccccc3Cl)o1)CC2 (stereo not given)	-5%	·	-22%	·	·
O=C(CN1CCN(S(=O)(=O)c2ccc(Cl)cc2)CC1)Nc1ccc2c(c1)OCO2	?	-4%	29µM*	-19	-13%
CCCCNC(=S)Nc1ccc(F)cc1	10%	-2%	-12%	5	1%
O=C(O)/C=C/c1cn(-c2ccccc2)nc1-c1ccc(-c2ccc([N+](=O)[O-])cc2)o1	-25%	11%	?	-7	18%
Cc1ccc(C)c(S(=O)(=O)NCCc2csc(-c3ccc(Cl)cc3)n2)c1	29µM*	·	16µM*	·	·
CCOC(=O)c1c(-c2cccs2)csc1NC(=O)c1ccco1	6%	17%	-11%	1	17%
Cc1c(C(=O)N2CCCCC2)sc(NC(=O)C23CC4CC(CC(C4)C2)C3)c1C#N	?	12%	18µM*	-8	8%
Cc1[nH]c2ccccc2c1/C=N/Nc1nc(N2CCCCC2)nc(N2CCCCC2)n1	?	-10%	?	i	0%
COc1ccc(OC)c(NC(=O)CSc2nc3n[nH]c(C)c3c(=N)n2-c2cccc(Cl)c2C)c1	?	-18%	16µM*	-28	23µM*
COc1cccc(Cn2c(-c3nonc3N)nc3ccccc32)c1	2.9µM*	2.6µM*	2.9µM*	50	2.1µM*
COc1ccc(NC(=O)CNC(=O)N2CC(=O)Nc3ccccc32)cc1OC	8%	9%	-13%	-4	9%
O=C(Nc1ccc(Cl)c(S(=O)(=O)Nc2ccccc2Cl)c1)c1cccs1	-13%	?	?	-93*	?
O=C(NC1CCCC1)c1cc(=O)[nH]c2ccccc12	-5%	-3%	-12%	-2	1%
CC(C)(C)n1nnnc1C(c1cccnc1)N1CCN(c2ccccc2F)CC1 (stereo not given)	0%	13%	0%	20	5%
SMILES	TDP1 cell CPT	HT1080-NT tox	DT40 TDP1 no CPT	IL-1B inflam inh	HT1080 IDH1KD tx
CC(=O)c1cccc(Nc2nc(N3CCOCC3)nc(N3CCOCC3)n2)c1	?	-8%	?	-20	8%
CCn1nc(C)cc1C(=O)Sc1cccc(Br)c1	3.7µM*	13µM*	4.6µM*	-102*	21µM*
N#CCCn1cc(C(=O)Nc2ccc(C(=O)O)cc2)c(-c2cccc(Br)c2)n1	13%	0%	-3%	2	7%
Cc1ccc2nc(CNC(=O)c3cc(NC(=O)c4ccccc4)cc4ncn(C5CCCC5)c34)cn2c1	5%	·	-15%	·	·
CCN(CC(=O)NCc1ccc(F)cc1)CC(O)COCc1cccc(OC)c1 (stereo not given)	?	-5%	?	17	-24%
COc1cc2c(cc1OC)CN(C(=O)c1ccc(S(=O)(=O)N(C)c3ccccc3)cc1)CC2	?	?	15µM*	2	-9%
CC(OC(=O)c1ccc([N+](=O)[O-])s1)C(=O)NC1CCCCC1C (stereo not given)	23µM*	-4%	?	11	-9%
O=C(N/N=C/c1ccc(OC(F)F)cc1)c1cccc(S(=O)(=O)N2CCOCC2)c1	2%	7%	2%	18	12%
O=C1[C@H]2[C@@H](C(=O)N1c1cc(Cl)cc(Cl)c1)[C@]1(C(=O)Nc3ccccc31)N1CCC[C@@H]21	-26%	-17%	-6%	0	?
COCCCN(Cc1cc(OC)c(OC)c(OC)c1)C(=S)Nc1cccc(Cl)c1	?	-3%	9.2µM*	-25	-5%
COc1ccccc1NS(=O)(=O)c1ccc(Cl)c(NC(=O)CN2C(=O)c3ccccc3C2=O)c1	1%	10%	0%	19	6%
O=C(Nc1ccc(Cl)cn1)c1ccc2nccnc2c1	?	-3%	?	79	-16%
Cc1ccc(S(=O)(=O)N2[C@H](CC(=O)OCc3ccccc3)OC[C@@H]2C)cc1	-30%	3%	?	22	-3%
CCOc1ccc(-n2cc(C(=O)N3CCC(C)CC3)c3cc(OC)c(OC)cc3c2=O)cc1	16µM*	6%	15µM*	-17	-10%
CN(C)CCCNC(=O)/C(=C\c1ccc(-c2ccc(Br)cc2)o1)NC(=O)c1ccccc1	3.7µM*	?	12µM*	?	23µM*
CCCCCC(=O)Nc1cc(S(=O)(=O)N2CCCCC2)ccc1N1CCCCC1	?	-16%	15µM*	-19	-27%
CCOC(=O)Cc1c(C)nc2c(-c3ccc(Cl)cc3)c(C(F)(F)F)nn2c1C	23µM*	·	23µM*	·	·
CCOC(=O)[C@H]1[C@H]2COc3ccc(Cl)cc3[C@@H]2N2C(=O)c3cc(Cl)ccc3NC(=O)[C@@]12C	13µM*	-21%	?	-18	-28%
Cc1ccc2ccc3cc(C(=O)N4CCN(c5ccccc5F)CC4)nc3c2[nH]1	?	·	16µM*	·	·
Cc1ccc(-c2csc3nc4cc(C(N)=O)ccc4c(=O)n23)cc1	-20%	?	-23%	-18	-2%
CC1C(=O)N(Cc2cn(CC3CCCCC3)nn2)CCS(=O)(=O)N1Cc1ccc(-c2cccc(CO)c2)cc1 (stereo not given)	15µM*	-15%	23µM*	11	-19%
Cc1ccccc1SCC(=O)Nc1cc(S(=O)(=O)N2CCOCC2)ccc1N1CCOCC1	16µM*	14%	?	-29	0%
CCn1c(=O)c(C(=O)Nc2ncccc2C)c(O)c2ccccc21	2.3µM*	-8%	2.6µM*	7	-30%
Nc1cc2[nH]c(=O)c3ccccc3c2cc1Br	-19%	-4%	-28%	0	?
Cc1cc(C)cc(NC(=O)C2C3C=CC4(O3)C2C(=O)N(CCN2CCCCC2)C4C(=O)NC2CCCCC2)c1 (stereo not given)	-4%	1%	-23%	-11	-1%
